# Measurements published in PubChem BioAssay (EPA / NIEHS).
# “And” between values parts separate entries of the source, which are not always exact repeats. Equal entries are not always repeated. The source made the active and inactive calls. How the source made its calls: active means hit-call score of the fitted dose curve at least 0.9, where 1 is the maximum; inactive means score below 0.9.
# Read-out: Collagen III, COL3A1 (gene 1281)
# Test: BSK_MyoF_CollagenIII: BioMAP Diversity Plus: MyoF Assay for Collagen III Biomarker Activity (AID 2284239)
# Details: primary human lung fibroblasts
# Summary of the method: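 Human lung fibroblasts were dosed with chemicals and, 24 hours later, collagen III was measured by ELISA. Activity was fitted in the positive direction against the DMSO negative-control baseline.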
SMILES,outcome,AC50
O=C1OC2(c3ccc(O)cc3Oc3cc(O)ccc32)c2ccccc21,inactive,
CC=CC(=O)C1=C(C)C=CCC1(C)C,inactive,
c1ccc(Sc2ccccc2)cc1,,34.2 µM (active)
O=C(O)C(F)(F)OC(F)(F)C(F)(F)OC(F)(F)C(F)(F)C(F)(F)C(F)(F)F,,42.2 µM (active) and 44.1 µM (active)
CCCCCCCC1CCCC1=O (stereo not given),,32.7 µM (active)
CCC(=O)OCC=Cc1ccccc1,inactive,
CC(C)Cc1ccc(C(C)C(=O)O)cc1 (stereo not given),inactive,
CC(=O)CCC=C(C)CCC=C(C)C,inactive,
CCOC(=O)C=Cc1ccccc1,inactive,
C=C1CC/C=C(\C)CC[C@@H]2[C@@H]1CC2(C)C,,30.1 µM (active)
O=S1(=O)CC(Cl)(Cl)C(Cl)(Cl)C1,,1.89 µM (active)
CCCCCCCCCCCCS,,27.9 µM (active)
OCC(F)(OC(F)(F)C(F)(OC(F)(F)C(F)(F)C(F)(F)F)C(F)(F)F)C(F)(F)F (stereo not given),,5.14 µM (active) and 4.82 µM (active)
CC(C)(C)c1cccc(O)c1,inactive,
CC(=O)OCC=C(C)CCC=C(C)CCC=C(C)C,inactive,
O=C(O)C(F)(F)C(F)(F)C(F)(F)C(F)(F)C(F)(F)C(F)(F)C(F)(F)C(F)F,inactive,
NC(=O)c1c(Cl)cccc1Cl,inactive,
C=C(C)C(=O)OCCC(F)(F)C(F)(F)C(F)(F)C(F)(F)C(F)(F)C(F)(F)C(F)(F)C(F)(F)F,inactive,
Nc1ccc(N)c([N+](=O)[O-])c1,inactive,
COc1ccccc1NC(=O)CC(C)=O,inactive,
CC1=CC(C)C(C=O)C(C)C1 (stereo not given) (tested in a mixture with another compound),inactive,
c1ccc2c(c1)-c1ccc3ccc4cccc5cc-2c1c3c45,,10 µM (active)
CC(=O)OC(C)(C)C1CC=C(C)CC1 (stereo not given),inactive,
CC1(C)[C@H](C=C(Cl)Cl)[C@H]1C(=O)OCc1cccc(Oc2ccccc2)c1,inactive,
O=S(=O)(O)C(F)(F)C(F)(F)OC(F)(F)C(F)(F)F,inactive,
CCCCCCCCCC(=O)OCC,inactive,
CCOC(=O)CCCCCCCCC(=O)OCC,inactive,
C=C(F)C(=O)OC(C(F)(F)F)C(F)(F)F,inactive,
OCCN1CCOCC1,,0.016 µM (active)
C=CC(=O)OCC(CO)(COC(=O)C=C)COC(=O)C=C,,1.25 µM (active)
